High-throughput results: PubChem, SRMLSC
A selection: hits, their analogues and other compounds. The true share with any hit is near 6.5%.
PMK inhibit: blocks S. pneumoniae phosphomevalonate kinase | purified PMK, PK/LDH-coupled NADH absorbance 340 nm | inhibition, % at 10 µM | actives 0.49% (n = 65,000) | AID 539;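 active means top-ranked compounds by inhibition in the single 10 µM screen, taking a fixed number of the strongest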
A340 absorber: absorbance at 340 nm; compound absorbance at 340 nm, fold over control; 65,000 tested, under 10 active; fold change at 10 µM;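 active means at 10 µM dose, initial 340 nm absorbance at least 2 fold that of control wells; inactive means change under 2 fold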;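 further: initial absorbance extrapolated from kinetic A340 decline of NADH oxidation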
Autofluor 339: intrinsic fluorescence of library compounds, ex339/em460 – biochemical, MLSMR library, data from DPM-DC assay, artefact control, profiling panel; compound autofluorescence, ex339/em460 nm, NADH buffer; active compounds read high; 1 = no-compound wells, NADH background; fluorescence fold increase at 10 µM; actives 5.5% (n = 65,000); AID 709;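 active means at 10 µM, mean starting fluorescence two-fold or more over control wells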;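 further: signal is the first read of a kinetic run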
Spn MK inh: S. pneumoniae mevalonate kinase inhibition | purified MK, PK/LDH-coupled NADH absorbance 340 nm | inhibition, % at 10 µM | actives 0.48% (n = 65,000);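 active means ranked among the strongest by inhibition in the single 10 µM screen, a fixed top-ranked set picked for dose follow-up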
NADH coupling: blocks coupling enzymes of NAD/NADH assays. coupled PK/LDH NADH assays, four targets. IC50, µM (top dose mostly 10 µM). actives 0.02% (n = 65,000). AID 774;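 active means single-dose screening hits from any of four coupled enzyme assays that gave an IC50 when retested across doses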;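 further: the DPM-DC format reads NADH fluorescence rather than 340 nm absorbance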
DPM-DC inhibit: S. pneumoniae DPM-DC inhibition | purified DPM-DC, PK/LDH coupled NADH fluorescence | calls only at 10 µM | actives 0.49% (n = 65,000);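 active means the 320 compounds with the highest percent inhibition in the single-dose primary screen, excluding strongly autofluorescent ones, cut at about 32% in these data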;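 further: kinetic rate of NADH fluorescence loss reporting ADP formed by the decarboxylase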
A number is an active result; - = inactive; . = no result shown; + = active, no number.

SMILES	PMK inhibit	A340 absorber	Autofluor 339	Spn MK inh	NADH coupling	DPM-DC inhibit
CCOC(=O)c1oc2cc(O)ccc2c(=O)c1-c1ccccc1OC	-	-	-	-	-	-
Cc1cccc(-n2nc3c(c2NC(=O)c2ccco2)CSC3)c1C	25	-	-	-	-	-
COC(=O)C1=C(C)NC2=C(C(=O)CCC2)C1c1coc2ccccc2c1=O (centres undefined)	-	-	-	-	-	-
NC(=O)c1ccsc1NC(=O)c1nc(-c2ccccc2)n(-c2ccccc2)n1	-	-	-	-	-	+
O=C1OCc2cccc3cccc1c23	-	-	2.1	-	-	.
CN(C)CCN(C)Cc1ccc2c(c1)Cc1ccccc1-2	-	-	-	-	-	-
CC(C)Cc1nc(N2CCCCC2)c(C#N)c2c1CCC2	-	-	-	-	-	-
CCc1nc(SCc2ccc(C(=O)OC)o2)c2c(=O)n(C)c(=O)n(C)c2n1	-	-	-	-	-	-
CCOc1ccc2ccccc2c1C(=O)Nc1cc(=O)n(C)c(=O)n1C	-	-	-	-	-	-
CCCNC(=O)NC(C(=O)OC)C12CC3CC(CC(C3)C1)C2 (centres undefined)	-	-	-	-	-	-
C=CCn1c(SCc2c(C)noc2C)nnc1C1COc2ccccc2O1 (centres undefined)	-	-	-	-	-	-
Cc1cccc(-n2ncc(C#N)c2N)c1	-	-	-	-	-	-
CCCOc1ccc2oc(=O)c3c(c2c1)CCCN3C(=O)CN(C)Cc1ccccc1	-	-	-	-	-	-
CN(C)CCCNc1oc(-c2ccccc2)nc1C#N	-	-	2.1	-	-	.
O=c1cc(C(F)(F)F)c2sc(N3CCCCC3)nc2[nH]1	-	-	2.12	-	-	.
Cc1noc(C)c1S(=O)(=O)N(CCc1ccccc1)Cc1ccccc1	-	-	-	-	-	-
CCc1ccc2[nH]c(=O)c(CN(CCCN3CCOCC3)C(=O)Nc3cccc(Cl)c3)cc2c1	-	-	-	-	-	-
COc1ccccc1N(CN1CCCC1=O)C(=O)COc1ccccc1	-	-	-	-	-	-
CCCc1cc(N2CCN(c3ccccn3)CC2)n2nc(C)c(-c3ccccc3)c2n1	-	-	2.84	-	-	-
Cc1nnc(NC(=O)C(C)Oc2ccc3c(C)cc(=O)oc3c2)s1 (centres undefined)	-	-	-	-	-	-
Oc1ccccc1/C=N/c1c(-c2ccco2)nc2ccccn12	-	-	3.6	-	-	.
Cc1ccn2cc(CNC(=O)c3ccc(Br)o3)nc2c1	-	-	-	-	-	-
CC(C)(C)C1CCc2[nH]c3ccccc3c(=O)c2C1 (centres undefined)	-	-	-	-	-	-
Cc1ccc(NC(=O)CSc2nnc(-c3ccncc3)n2N)cc1C	-	-	-	-	-	-
COCCCn1cnc2oc3nc4ccccc4nc3c2c1=O	-	-	3.2	-	-	-
SMILES	PMK inhibit	A340 absorber	Autofluor 339	Spn MK inh	NADH coupling	DPM-DC inhibit
CC1(C)Cc2nc(N)c(C(=O)NCCO)cc2CO1	-	-	2.26	-	-	.
CCN1CCN(Cc2c(O)ccc3c(=O)c(-c4ccccc4OC)coc23)CC1	-	-	5.04	-	-	.
COc1ccc(Cn2nnnc2C(c2ccccn2)N2CCN(c3cc(Cl)ccc3C)CC2)cc1 (centres undefined)	28	-	-	-	-	-
CCOC(=O)c1sc2nc(SCC(=O)NCc3ccco3)n(Cc3ccccc3)c(=O)c2c1C	-	-	-	-	-	+
Cc1nn(-c2ccccc2)c2sc(C(=O)C(C#N)c3ccccn3)cc12 (centres undefined)	-	-	-	-	-	-
COc1ccc(-c2c(N)nnc3c2[nH]c2ccccc23)cc1OC	-	-	4.6	-	-	.
Cc1nn2cc(-c3ccc(-c4ccccc4)cc3)nc2s1	-	-	2.24	-	-	-
O=C(O)c1ccc(CS(=O)(=O)c2cccc(C(F)(F)F)c2)o1	-	-	-	-	-	-
Nc1nnc(-c2ccncc2)s1	-	-	3.9	-	-	.
Fc1ccc(-c2cc3nc(-c4ccccc4)cc(N4CCOCC4)n3n2)cc1	-	-	2.11	-	-	.
